The values that follow come from PubChem BioAssay (NCI).

Assay [1] can be described thus: NCI Yeast Anticancer Drug Screen. Data for the rad50 strain (AID 155).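 Also: 0% = growth of vehicle-only cultures of the same strain.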 The following applies: S. cerevisiae rad50 strain growth inhibition, stronger effect = higher value; at 50.0 µM unless noted. The procedure, abridged:
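Genetically altered yeast (DNA repair pathway); compound treatment; growth inhibition vs vehicle ctrl.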

A short description of assay [2]: NCI Yeast Anticancer Drug Screen. Data for the mec2-1 strain (AID 157). To be noted: S. cerevisiae mec2-1 strain, stronger effect = higher value; at 50.0 µM unless noted. The essentials:
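Yeast mec2-1 mutant treated with compound. Readout: growth inhibition vs vehicle controls.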

Assay [3] can be described thus: NCI Yeast Anticancer Drug Screen. Data for the sgs1 mgt1 strain (AID 161).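 Also: 0% = growth of cultures given vehicle only.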 To be noted: S. cerevisiae sgs1 mgt1 strain, stronger effect = higher value; at 50.0 µM unless noted. The essentials:
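Genetically altered yeast, compound exposure, growth inhibition relative to vehicle.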

A short description of assay [4]: NCI Yeast Anticancer Drug Screen. Data for the cln2 rad14 strain (AID 165).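 Also: 0% = growth equal to vehicle treated cultures.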 The following applies: S. cerevisiae cln2 rad14 strain, stronger effect = higher value; at 50.0 µM unless noted. The procedure, abridged:
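cln2 rad14 yeast strain; compound exposure; growth inhibition read vs vehicle controls.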

A short description of assay [5]: NCI Yeast Anticancer Drug Screen. Data for the bub3 strain (AID 167). To be noted: S. cerevisiae bub3 mutant strain, stronger effect = higher value; at 50.0 µM unless noted. The essentials:
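Yeast carrying a defined mutation is treated with each compound, and growth is compared with that of vehicle-exposed cells to give inhibition.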

The nature of assay [6]: NCI Yeast Anticancer Drug Screen. Data for the mlh1 rad18 strain (AID 175). The following applies: S. cerevisiae mlh1 rad18 strain growth inhibition, stronger effect = higher value; at 50.0 µM unless noted. The essentials:
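Yeast w/ defined DNA-repair lesions; compound exposure; growth vs vehicle controls → % inhibition.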

This is part of a sample that, as a whole, favours compounds with a hit. Of some 79,000 tested, about 15% had one in any assay. Unmarked numbers belong to inactive results. Active and inactive are the calls of the source. Rule as the data show it: active = growth inhibition above about 70%; inactive = the rest.

`COc1cc(C2c3cc4c(cc3OC(NN=C(C)C)C2C)OCO4)cc(OC)c1O` (stereo not given): the growth inhibition was 14.2% in assay [1]; 1.7% in assay [2]; 9.65% in assay [3]; 4.5% in assay [4]; 12.8% in assay [5]; 10.9% in assay [6].
Turning to `O=C(NC12CC3CC(CC(C3)C1)C2)C(=O)c1c[nH]c2ccc([N+](=O)[O-])cc12`, the growth inhibition in assay [1] was -17.4%; in assay [2], -25.1%; in assay [3] it was -50.6%; in assay [4], -9.85%; in assay [5] it was -15.1%; in assay [6], -31.9%.
In the case of `COC1CC(OC2CCC3(C)C(CCC45CCC(C6=CC(=O)OC6)C(C)(CCC43)C5=O)C2)OC(C)C1O` (stereo not given), the growth inhibition was 22.4% in assay [1]; -11.7% in assay [2]; 2.6% in assay [3]; 17.6% in assay [4]; 12.8% in assay [5]; -17.9% in assay [6].
Take `O=C(NC(Cc1ccc(I)cc1)C(=O)O)c1ccc(Br)cc1` (stereo not given): the growth inhibition is -4.3% in assay [1]; -5.65% in assay [2]; 2.8% in assay [3]; 12.1% in assay [4]; -9.4% in assay [5]; -0.9% in assay [6].
As for `O=[N+]([O-])c1cnccc1/C=C\c1ccccc1`, the growth inhibition is 4.5% in assay [1]; 3.15% in assay [2]; -2.1% in assay [3]; -35.9% in assay [4]; -5.7% in assay [5]; 12% in assay [6].
With `NC(=S)N/N=C/c1ccc([N+](=O)[O-])s1`, the growth inhibition in assay [1] was 9.65%; in assay [2], 1.1%; in assay [3], 19.9%; in assay [4], 25.1%; in assay [5], 22%; in assay [6], 32.5%.
As to `CCCCOC(=O)C1CN2C=CC=NC2=NC1(C(F)(F)F)C(F)(F)F` (stereo not given), the growth inhibition in assay [1] is -16.1%; in assay [2], 27%; in assay [3], 6.6%; in assay [4], 0.95%; in assay [5] it was 3.35%; in assay [6], -43.1%.
For the molecule `C=C1C(=O)OC2C3[C@@]4(C)O[C@H]4[C@H]4O[C@@]34[C@](C)(O)CC(OC(C)=O)[C@@H]12` (stereo not given in full), the growth inhibition is -16.4% in assay [1]; -30.6% in assay [2]; -7.3% in assay [3]; -7.45% in assay [4]; -24.4% in assay [5]; -22.1% in assay [6].
Regarding `Cc1ccc(OCC(=O)N2N=C(c3ccccc3)CC2(O)c2ccccc2)cc1` (stereo not given), the growth inhibition in assay [1] is -7.6%; in assay [2], -41.9%; in assay [3], -30.6%; in assay [4], -15.6%; in assay [5], 0%; in assay [6], -24.2%.
For `O=C(O)c1ccccc1C(=O)Nn1cnnc1`, the growth inhibition in assay [1] was -7.55%; in assay [2], 1.15%; in assay [3], -25.9%; in assay [4], 17.2%; in assay [5], -8.1%; in assay [6] it was -0.1%.
In the case of `OC1COC(CCl)OC1C1OC(CCl)OCC1O` (stereo not given), the growth inhibition in assay [1] was 10.2%; in assay [2], 23.6%; in assay [3], 17.9%; in assay [4], 6.3%; in assay [5] it was 19.4%; in assay [6], 25.9%.
As to `OCC1OCOC(CO)(CO)C1O` (stereo not given), the growth inhibition in assay [1] was 1.15%; in assay [2], 0.05%; in assay [3] it was 8.1%; in assay [4], -44.3%; in assay [5] it was 21.7%; in assay [6] it was 3.75%.
With `NNC(=O)c1nnn(CCc2ccccc2)c1C(=O)NN`, the growth inhibition in assay [1] is -1.45%; in assay [2], 3.25%; in assay [3], -1.15%; in assay [4], 5.55%; in assay [5], -9.55%; in assay [6], -3.9%.
In the case of `C=CCCCC1CCCNC1=S` (stereo not given), the growth inhibition was 8.3% in assay [1]; 6.1% in assay [2]; 20.4% in assay [3]; 12.6% in assay [4]; 28.9% in assay [5]; 20.9% in assay [6].
Consider `CC(=O)Nc1nnn(C)n1`, for which the growth inhibition in assay [1] was -4.65%; in assay [2], -5.55%; in assay [3], 0.8%; in assay [4], -39.5%; in assay [5] it was 9.1%; in assay [6] it was -3.45%.
Consider `CS(=O)(=O)c1ccc(/C(=N/N)c2ccccc2)cc1`, for which the growth inhibition was 1.65% in assay [1]; 9.65% in assay [2]; 9.2% in assay [3]; 28.2% in assay [4]; 13.5% in assay [5]; 17.4% in assay [6].
On to `Cc1ccc(C)c(NS(=O)(=O)c2ccc(Cl)cc2)c1`, for which the growth inhibition in assay [1] was 98.9% (active); in assay [2], 99.2% (active); in assay [3], 99.1% (active); in assay [4], 99.3% (active); in assay [5], 98.8% (active); in assay [6] it was 99.2% (active).
`COc1cccc(/C=C/C(C)=N/NC(N)=O)c1`: the growth inhibition was 6.5% in assay [1]; 0.25% in assay [2]; 5.5% in assay [3]; -7.1% in assay [4]; 6.35% in assay [5]; 8.65% in assay [6].
Take `COc1cccc(C2SCC(=O)N2c2ccc(-n3c(-c4ccccc4)nc4ccccc4c3=O)cc2)c1OC` (stereo not given): the growth inhibition was 11.9% in assay [1]; 26.4% in assay [2]; 0.9% in assay [3]; -9.7% in assay [4]; 22.4% in assay [5]; 26.9% in assay [6].
Turning to `O=C(NCCCl)c1ccc(Cl)c(Cl)c1`, the growth inhibition in assay [1] is 2.8%; in assay [2] it was 0.25%; in assay [3], 4.95%; in assay [4] it was -20.9%; in assay [5] it was 12.8%; in assay [6], 3.7%.
